Experimental data taken from the supplement of paper PMC9694430.

Legend:
Assay in all cases: thermal shift delta Tm vs DMSO control; higher = stronger stabilization (binding)
Settings in all cases: 12.5 µM; protein concentration 2 µM
[1] = test system: LOC_OS02G45750-cb003
Method in brief: (§1)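 Heating from 25°C to 95°C at 0.05°C/s, fluorescence was recorded for 19.5 μl wells of 2 μM E. coli-expressed, purified rice kinase domain in 100 mM potassium phosphate pH 7.5, 150 mM NaCl, 10% glycerol and 5 × SYPRO Orange with compound in DMSO. Boltzmann fits gave melting temperatures for this differential scanning fluorimetry assay. The shift reported is the mean of three replicates against the DMSO-only protein.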

[2] = test system: LOC_OS02G54510-cb004
Method in brief: as §1

[3] = test system: LOC_OS03G04050-cb001
Method in brief: as §1

[4] = test system: LOC_OS03G12390-cb001
Method in brief: as §1

[5] = test system: LOC_OS03G27990-cb004
Method in brief: as §1

[6] = test system: LOC_OS03G50450-cb001
Method in brief: as §1

[7] = test system: LOC_OS03G50810-cb003
Method in brief: as §1

[8] = test system: LOC_OS04G35114-cb001
Method in brief: as §1

[9] = test system: T1, LOC_OS04G38480-cb003
T1 sequence (whole entry): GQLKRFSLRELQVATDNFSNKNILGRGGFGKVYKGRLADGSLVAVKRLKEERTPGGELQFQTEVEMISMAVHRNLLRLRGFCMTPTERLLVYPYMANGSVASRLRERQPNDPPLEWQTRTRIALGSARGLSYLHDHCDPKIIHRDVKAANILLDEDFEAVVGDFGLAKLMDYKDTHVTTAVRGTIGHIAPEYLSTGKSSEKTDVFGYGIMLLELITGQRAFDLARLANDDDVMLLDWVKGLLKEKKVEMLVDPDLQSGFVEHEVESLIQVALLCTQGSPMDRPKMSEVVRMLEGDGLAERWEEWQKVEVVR
Method in brief: as §1

[10] = test system: T2, LOC_OS04G41100-cb001
T2 sequence (whole entry): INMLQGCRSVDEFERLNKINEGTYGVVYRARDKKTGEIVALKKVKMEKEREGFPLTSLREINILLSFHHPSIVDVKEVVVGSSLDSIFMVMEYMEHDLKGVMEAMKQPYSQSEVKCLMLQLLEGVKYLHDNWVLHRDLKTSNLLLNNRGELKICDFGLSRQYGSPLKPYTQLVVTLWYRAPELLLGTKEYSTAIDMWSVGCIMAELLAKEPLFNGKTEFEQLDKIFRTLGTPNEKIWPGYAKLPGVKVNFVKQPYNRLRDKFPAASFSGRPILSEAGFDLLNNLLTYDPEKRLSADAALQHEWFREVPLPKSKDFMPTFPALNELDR
Method in brief: as §1

[11] = test system: LOC_OS04G57630-cb004
Method in brief: as §1

[12] = test system: LOC_OS05G07850-cb002
Method in brief: as §1

[13] = test system: LOC_OS05G16824-cb004
Method in brief: as §1

[14] = test system: LOC_OS05G28520-cb001
Method in brief: as §1

[15] = test system: LOC_OS05G30820-cb001
Method in brief: as §1

[16] = test system: LOC_OS05G43570-cb004
Method in brief: as §1

[17] = test system: LOC_OS06G16330-cb003
Chain of LOC_OS06G16330-cb003 (as listed by the source): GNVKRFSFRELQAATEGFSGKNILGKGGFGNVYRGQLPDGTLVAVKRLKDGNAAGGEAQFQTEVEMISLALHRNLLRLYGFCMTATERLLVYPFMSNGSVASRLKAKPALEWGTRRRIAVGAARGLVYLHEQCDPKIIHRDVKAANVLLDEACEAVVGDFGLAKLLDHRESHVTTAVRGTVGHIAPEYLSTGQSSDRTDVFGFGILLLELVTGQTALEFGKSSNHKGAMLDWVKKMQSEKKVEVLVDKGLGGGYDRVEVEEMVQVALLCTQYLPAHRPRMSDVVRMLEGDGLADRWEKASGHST
Method in brief: as §1

[18] = test system: T3, LOC_OS06G22820-cb001
T3 sequence (whole entry): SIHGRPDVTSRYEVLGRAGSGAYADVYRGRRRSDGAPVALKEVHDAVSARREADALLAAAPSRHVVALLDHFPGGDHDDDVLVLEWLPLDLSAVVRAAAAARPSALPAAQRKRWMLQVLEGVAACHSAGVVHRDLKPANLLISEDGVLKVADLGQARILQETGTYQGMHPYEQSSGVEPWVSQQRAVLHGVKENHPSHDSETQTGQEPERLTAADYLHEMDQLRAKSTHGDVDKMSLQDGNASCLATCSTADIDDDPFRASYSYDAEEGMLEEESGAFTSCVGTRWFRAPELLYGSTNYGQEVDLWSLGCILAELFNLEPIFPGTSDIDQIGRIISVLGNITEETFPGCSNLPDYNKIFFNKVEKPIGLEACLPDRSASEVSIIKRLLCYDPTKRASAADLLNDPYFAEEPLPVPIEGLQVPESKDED
Method in brief: as §1

[19] = test system: LOC_OS07G06570-cb004
Method in brief: as §1

[20] = test system: LOC_OS07G07230-cb001
Method in brief: as §1
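Also: purified Escherichia coli-expressed rice kinase domain construct.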

COc1cc(OC)cc(-c2cc3cnc(N)nc3nc2NC(=O)NC(C)(C)C)c1
thermal shift delta Tm [1]: 0.88 °C | thermal shift delta Tm [2]: 0.19 °C | thermal shift delta Tm [3]: 0.34 °C | thermal shift delta Tm [4]: 0.31 °C | thermal shift delta Tm [5]: 0.16 °C | thermal shift delta Tm [6]: 0.18 °C | thermal shift delta Tm [7]: 0.24 °C | thermal shift delta Tm [8]: 0 °C | thermal shift delta Tm [9]: 0.52 °C | thermal shift delta Tm [10]: 0.39 °C | thermal shift delta Tm [11]: 0.07 °C | thermal shift delta Tm [12]: 1.66 °C | thermal shift delta Tm [13]: -1.45 °C | thermal shift delta Tm [14]: -0.04 °C | thermal shift delta Tm [15]: 0.11 °C | thermal shift delta Tm [16]: 0.05 °C | thermal shift delta Tm [17]: -0.44 °C | thermal shift delta Tm [18]: 0.29 °C | thermal shift delta Tm [19]: 1.06 °C | thermal shift delta Tm [20]: 1 °C

CN(C[C@@H]1COCCO1)S(=O)(=O)Nc1ccc2ccc3ncc(-c4cnn(C)c4)cc3c(=O)c2c1
thermal shift delta Tm [1]: 9.61 °C | thermal shift delta Tm [2]: 0.42 °C | thermal shift delta Tm [3]: 0.37 °C | thermal shift delta Tm [4]: 0.09 °C | thermal shift delta Tm [5]: 1.72 °C | thermal shift delta Tm [6]: 0.44 °C | thermal shift delta Tm [7]: 3.78 °C | thermal shift delta Tm [8]: 7.88 °C | thermal shift delta Tm [9]: 2.89 °C | thermal shift delta Tm [10]: 0.3 °C | thermal shift delta Tm [11]: 4.12 °C | thermal shift delta Tm [12]: 10.5 °C | thermal shift delta Tm [13]: 7.72 °C | thermal shift delta Tm [14]: 0.77 °C | thermal shift delta Tm [15]: 1.85 °C | thermal shift delta Tm [16]: 0.41 °C | thermal shift delta Tm [17]: 7.23 °C | thermal shift delta Tm [18]: 0.65 °C | thermal shift delta Tm [19]: 1.07 °C | thermal shift delta Tm [20]: 0.63 °C

NC1(c2ccc(-c3nc4ccn5c(=O)[nH]nc5c4cc3-c3ccccc3)cc2)CCC1
thermal shift delta Tm [1]: -0.2 °C | thermal shift delta Tm [2]: 0.21 °C | thermal shift delta Tm [3]: 0.25 °C | thermal shift delta Tm [4]: -0.32 °C | thermal shift delta Tm [5]: 0.81 °C | thermal shift delta Tm [6]: 0.2 °C | thermal shift delta Tm [7]: -0.2 °C | thermal shift delta Tm [8]: 0.61 °C | thermal shift delta Tm [9]: -0.22 °C | thermal shift delta Tm [10]: 0.57 °C | thermal shift delta Tm [11]: -0.22 °C | thermal shift delta Tm [12]: 1.31 °C | thermal shift delta Tm [13]: -1.83 °C | thermal shift delta Tm [14]: 0.28 °C | thermal shift delta Tm [15]: 0.4 °C | thermal shift delta Tm [16]: 0.14 °C | thermal shift delta Tm [17]: 0.62 °C | thermal shift delta Tm [18]: 0.61 °C | thermal shift delta Tm [19]: 0.66 °C | thermal shift delta Tm [20]: 0.17 °C

Nc1nc(N)c(N=O)c(OCC2CCCCC2)n1
thermal shift delta Tm [1]: 0.64 °C | thermal shift delta Tm [2]: 0.21 °C | thermal shift delta Tm [3]: 0.46 °C | thermal shift delta Tm [4]: 3.99 °C | thermal shift delta Tm [5]: 2.79 °C | thermal shift delta Tm [6]: 0.35 °C | thermal shift delta Tm [7]: 0.92 °C | thermal shift delta Tm [8]: 1.13 °C | thermal shift delta Tm [9]: 1.28 °C | thermal shift delta Tm [10]: 0.59 °C | thermal shift delta Tm [11]: 0.27 °C | thermal shift delta Tm [12]: 8.06 °C | thermal shift delta Tm [13]: 1.8 °C | thermal shift delta Tm [14]: 0.61 °C | thermal shift delta Tm [15]: 0.8 °C | thermal shift delta Tm [16]: 0.23 °C | thermal shift delta Tm [17]: 2.17 °C | thermal shift delta Tm [18]: 0.95 °C | thermal shift delta Tm [19]: 1.43 °C | thermal shift delta Tm [20]: -0.02 °C

CN1CCN(S(=O)(=O)c2ccc(-c3cnc(N)c(C(=O)Nc4cccnc4)n3)cc2)CC1
thermal shift delta Tm [1]: 3.58 °C | thermal shift delta Tm [2]: 0.11 °C | thermal shift delta Tm [3]: 0.29 °C | thermal shift delta Tm [4]: 1.18 °C | thermal shift delta Tm [5]: 0.73 °C | thermal shift delta Tm [6]: 0.63 °C | thermal shift delta Tm [7]: 0.87 °C | thermal shift delta Tm [8]: 2.43 °C | thermal shift delta Tm [9]: 1.65 °C | thermal shift delta Tm [10]: 0.85 °C | thermal shift delta Tm [11]: 0.6 °C | thermal shift delta Tm [12]: 7.93 °C | thermal shift delta Tm [13]: 1.41 °C | thermal shift delta Tm [14]: 0.68 °C | thermal shift delta Tm [15]: 0.46 °C | thermal shift delta Tm [16]: -0.03 °C | thermal shift delta Tm [17]: 2.59 °C | thermal shift delta Tm [18]: 0.9 °C | thermal shift delta Tm [19]: 1.34 °C | thermal shift delta Tm [20]: 0.52 °C

COc1ccc(Oc2cc(NCCC(F)(F)F)c3ncc(-c4ccc(C(=O)NC5CC5)c(C)c4)n3n2)c(F)c1F
thermal shift delta Tm [1]: 0.77 °C | thermal shift delta Tm [2]: 0.01 °C | thermal shift delta Tm [3]: 0.48 °C | thermal shift delta Tm [4]: 0.31 °C | thermal shift delta Tm [5]: 0.55 °C | thermal shift delta Tm [6]: 0.46 °C | thermal shift delta Tm [7]: 1.7 °C | thermal shift delta Tm [8]: 1.1 °C | thermal shift delta Tm [9]: 1.64 °C | thermal shift delta Tm [10]: 0.4 °C | thermal shift delta Tm [11]: 0.38 °C | thermal shift delta Tm [12]: 2.11 °C | thermal shift delta Tm [13]: -2.18 °C | thermal shift delta Tm [14]: 1.04 °C | thermal shift delta Tm [15]: 0.67 °C | thermal shift delta Tm [16]: 0.63 °C | thermal shift delta Tm [17]: 0.09 °C | thermal shift delta Tm [18]: 0.73 °C | thermal shift delta Tm [19]: -0.39 °C | thermal shift delta Tm [20]: 1.65 °C

Cc1nc(Nc2ncc(C(=O)Nc3c(C)cccc3Cl)s2)cc(N2CCN(CCO)CC2)n1 [Dasatinib]
thermal shift delta Tm [1]: 10.7 °C | thermal shift delta Tm [2]: 14 °C | thermal shift delta Tm [3]: 0.29 °C | thermal shift delta Tm [4]: 0.81 °C | thermal shift delta Tm [5]: 1.34 °C | thermal shift delta Tm [6]: 0.06 °C | thermal shift delta Tm [7]: 3.61 °C | thermal shift delta Tm [8]: 5.79 °C | thermal shift delta Tm [9]: 1.57 °C | thermal shift delta Tm [10]: 0.77 °C | thermal shift delta Tm [11]: 2.57 °C | thermal shift delta Tm [12]: 4.35 °C | thermal shift delta Tm [13]: 5.06 °C | thermal shift delta Tm [14]: 1.02 °C | thermal shift delta Tm [15]: 0.42 °C | thermal shift delta Tm [16]: 0.75 °C | thermal shift delta Tm [17]: 1.61 °C | thermal shift delta Tm [18]: 0.79 °C | thermal shift delta Tm [19]: 1.03 °C | thermal shift delta Tm [20]: 1.1 °C
